Bioassay records from PubChem.
CFTR F508del cor: correctors of CFTR F508del function in bronchial epithelial cells; CFBE cells, YFP halide quenching; stimulated with forskolin plus potentiator P3; % fluorescence drop versus neutral controls; activity (quench increase), % at 7.58 µM; 0.36% of 350,000 active; AID 720511;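 active = mean added fluorescence quench of at least 8% versus neutral control, with both replicates also reaching 8%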;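 also: cells transiently co-express mutant CFTR-F508del with the halide-sensitive YFP; corrector assay measuring rescue of mutant channel to the surface after 24 h compound exposure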
ERAP1 inh: blocks human ERAP1 aminopeptidase activity; recombinant ERAP1, Leu-AMC fluorescence, 60 min; inhibition, % at 10.7 µM; 0.15% of 340,000 active; AID 652197;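 active = mean replicate inhibition of at least 30%, or all replicates individually reaching that 30% level; inactive = mean below 30% and not every replicate reaching it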;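 also: 0% = neutral control wells and 100% = L-leucinethiol positive control wells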
Ecoli rRNA inh: inhibitors of bacterial rRNA selective over humanized ribosomes. E. coli WT GFP vs humanized-ribosome RFP mutants, fluorescence, 24 h; hits give low values; DMSO median 0, no signal -100. GFP signal change (wild-type ribosome), % (concentration not given with the values). 1.6% of 350,000 active. AID 720706;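 active = significant combined selectivity score with lowered wild-type GFP, culture density cut under 30%, mutant RFP and density less affected; inactive = any of these conditions unmet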
PvdQ inh: P. aeruginosa PvdQ acylase inhibition; purified PvdQ acylase, fluorescence plate reader; inhibition, % at 10 µM; 0.063% of 340,000 active; AID 488965; in the data active = inhibition above about 30%, passing the limit was not always enough;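 also: 0% = vehicle neutral wells and 100% = reference inhibitor wells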
ARNT TACC3 PPI: disruptors of human ARNT/TACC3 interaction | AlphaScreen His-ARNT PAS-B/GST-TACC3 binding, luminescence; TACC3 fragment carries E629A point mutation | 0.66% of 390,000 active | Q9Y6A5 | inhibition, % at 9.99 µM;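 active = mean inhibition of replicates at least 50% and at least half of replicates each reaching 50%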;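 also: 0% = complete ARNT plus TACC3 wells and 100% = ARNT alone without TACC3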
* hit, by the source's call; . = no result given. Most compounds without a hit are left out; they make up all but 2.1% or so of the library.

SMILES	CFTR F508del cor	ERAP1 inh	Ecoli rRNA inh	PvdQ inh	ARNT TACC3 PPI
Cc1cc(C)c(O)c(-c2cc(C(=O)Nc3cccnc3)[nH]n2)c1	-2	-3	-33*	-8	-4
C[C@@H]1CCCCO[C@@H](CN(C)S(=O)(=O)c2cccs2)[C@@H](C)CN([C@H](C)CO)C(=O)c2cc(NC(=O)CCCN(C)C)ccc2O1	1	-5	3	.	1
O=C(O)c1cccc(Cn2c(Cl)c(/C=N/NC(=O)c3ccc(O)cc3)sc2=O)c1	2	-2	0	1	41*
N=c1c(C(=O)NCCN2CCOCC2)cc2c(=O)n3ccccc3nc2n1CCCN1CCOCC1	0	37*	22	-4	2
Cc1noc(C)c1S(=O)(=O)Nc1ccc2c(c1)C(=O)N([C@@H](C)CO)C[C@@H](C)[C@@H](CN(C)Cc1ccc(C(F)(F)F)cc1)OCCCC[C@H](C)O2	2	0	-1	.	-5
CNC[C@H]1Oc2cc(C#Cc3ccccc3F)ccc2S(=O)(=O)N([C@@H](C)CO)C[C@@H]1C	-3	.	-2	.	.
O=C(COc1ccc([N+](=O)[O-])cc1)NNC(=O)Nc1ccc([N+](=O)[O-])cc1	0	-8	-19*	6	3
Cc1ccc(CN2C(=O)c3ccccc3C2C(=O)NCc2cccnc2)cc1 (stereo not given)	-1	0	3	-7	1
Cc1cc(C)c(NC(=O)COC(=O)c2cc([N+](=O)[O-])ccc2N2CCOCC2)c(C)c1	-1	-6	.	10	13
N=c1c(C(=O)NCCN2CCOCC2)cc2c(=O)n3ccccc3nc2n1Cc1ccc(F)cc1	2	-46	1	-5	9
Cc1[nH]c(=O)[nH]c(=O)c1/C=N/NC(=O)[C@@H](N)CC(C)C	-2	.	10	-5	65*
Cc1ccc(C)c(NC(=O)C(=O)NCCc2c[nH]c3ccccc23)c1	0	.	-21*	1	2
O=C(NCC[C@@H]1CC[C@H](NS(=O)(=O)c2ccc(Cl)cc2)[C@@H](CO)O1)c1ccc2c(c1)OCO2	-1	-4	-4	.	-1
O=C(NCCN1C(=O)S/C(=C\c2ccc(OC(F)F)cc2)C1=O)c1cnccn1	13*	-3	-5	2	-9
CCS(=O)(=O)N1CCC2(CC1)CN(C(=O)c1ccc(F)cc1)[C@H](CO)c1[nH]c3cc(OC)ccc3c12	-1	0	1	.	.
C[C@H]1CN([C@@H](C)CO)C(=O)c2cc(-c3ccccc3)cnc2O[C@H]1CN(C)C(=O)NC1CCCC1	0	3	3	.	-5
O=C(CNC(=S)N(Cc1ccccc1)Cc1ccccc1F)NCc1ccccc1	2	-3	-29	-4	-3
CC(=Nc1ccccc1)C1=C(O)CSC1=O	.	.	.	-3	2
O=C1/C(=C\c2ccc(O)cc2)SC(=S)N1Cc1ccccc1	26*	1	-48	11	7
Cc1cccc(N2CCN(Cc3cn(C)nc3-c3ccccc3F)CC2)n1	9.1*	2	13	-21	1
CCS(=O)(=O)N1CC(=O)N2[C@H](CO)[C@@H](c3ccc(C#CCC4CCCC4)cc3)[C@@H]2C1	2	0	-49	.	.
CN(CC(=O)Nc1ccccc1Cl)C(=O)COC(=O)CN1C(=O)NC2(CCCC2)C1=O	-1	0	2	-7	-13
Cn1c(=O)c(N)c2c3c(c(Br)ccc31)C(=O)c1ccccc1-2	11*	-1	69	-14	8
Cc1ccc(CNS(=O)(=O)c2ccc3c(c2)NC(=O)C(C)S3)cc1 (stereo not given)	-1	7	-34*	-2	10
COc1ccc(CNc2ncnc3cc(OC)c(OC)cc23)cc1OC	-1	-1	-17*	-1	2
SMILES	CFTR F508del cor	ERAP1 inh	Ecoli rRNA inh	PvdQ inh	ARNT TACC3 PPI
COc1ccc(-c2cc3cc(C(=O)O)ccn3c2C(=O)c2ccccc2)cc1	1	6	-44	-14	-6
CC(C)NC(=O)N[C@@H]1CC[C@@H](CC(=O)NCc2ccc(Oc3ccccc3)cc2)O[C@@H]1CO	-1	2	-1	.	-30
CN1/C(=C/C=C/c2n(C)c3cc([N+](=O)[O-])c([N+](=O)[O-])cc3[n+]2C)C(C)(C)c2ccccc21	1	12	-59*	.	.
CCCC(=O)Nc1ccc2c(c1)C(=O)N(C)C[C@@H](OC)[C@H](C)CN(C(=O)CN1CCOCC1)[C@H](C)CO2	8.4*	7	-1	.	.
CCOc1ccc(N2C(=O)CC(Sc3nc(O)c(CC)c(=O)[nH]3)C2=O)cc1 (stereo not given)	-1	-1	-39*	.	.
Cc1ccc(S(=O)(=O)N[C@@H]2CC[C@H](CCNC(=O)Cc3ccccn3)O[C@@H]2CO)cc1	0	-1	2	.	-2
O=S(=O)(N[C@@H]1CC[C@@H](CCn2cc(-c3ccccc3F)nn2)O[C@H]1CO)c1ccc(Cl)cc1	2	0	-4	.	-1
C/C(=N\NC(=O)c1nnn(-c2nonc2N)c1CN(C)c1ccccc1)c1ccccn1	.	.	.	-22	48*
Cc1ccc(Cl)cc1N1CCN(C(=O)C2(S(=O)(=O)c3ccc(Cl)cc3)CC2)CC1	.	.	.	-7	-7
